Source: PubChem
TDP1 cell noCPT: qHTS for Inhibitors of human tyrosyl-DNA phosphodiesterase 1 (TDP1): qHTS in cells in absence of CPT. 420,000 compounds, 15% hits. Potency, µM (series often up to 46.2 µM), without a hit: top-dose activity change, negative = growth inhibition, actives largely listed as inhibitors. DT40 Tdp1-/- hTDP1 cells, no CPT, ATP luminescence, 48 h; note: potency is the fitted concentration of half-maximal effect; nearly all actives have a fitted effect of over 55% in size
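Stably hTDP1-transfected Tdp1-null chicken DT40 cells were treated with library compounds minus camptothecin and grown for at least 48 hr at 37 °C, after which cellular ATP was quantified by luminescence.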
HT1080 IDH1KD tx: toxicity to HT-1080 IDH1 knockdown cells (counter line); HT-1080 IDH1 knockdown viability, ATP luminescence, 48 h; Potency, µM (doses to about 46.1 µM), for the others: top-dose activity, negative = toxicity, hits mostly cytotoxic; 360,000 compounds, 2% hits; AID 686971;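 note: potency is the fitted concentration of half-maximal effect; 0% = DMSO wells and -100% = cell-free medium wells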
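In this qHTS, HT-1080 cells depleted of IDH1 are exposed for 48 h at 37 °C to compound titrations. Toxicity is scored from CellTiter-Glo luminescence, with DMSO as full viability and medium alone as none.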
TDP1 cell CPT: growth inhibition of DT40 Tdp1-/-;hTDP1 cells with camptothecin (screen for TDP1 inhibitors); chicken DT40 Tdp1-/-;hTDP1 cells + 20 nM CPT, ATP luminescence, 48 h; Potency, µM (doses to about 46.2 µM), inactives show at the highest dose activity change, negative = growth inhibition, usual class: inhibitors; 420,000 compounds, 12% hits; note: potency is the fitted concentration of half-maximal effect; nearly all actives have a fitted effect of over 55% in size
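Cell growth measured by CellTiter-Glo luminescence after a minimum 48 h, 37 C compound exposure with 20 nM CPT in Tdp1-knockout DT40 cells stably expressing hTDP1, seeded 400/well; qHTS titration format.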
HT1080NT lethal: kills 2HG-producing HT-1080-NT fibrosarcoma cells; AID 686970; HT-1080-NT fibrosarcoma viability, CellTiter-Glo ATP luminescence, 48 h; 360,000 compounds, 1.6% hits; Potency, µM (doses to about 46.1 µM), for inactives: at the top dose activity, negative = less viability, actives largely listed as cytotoxic;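 note: NT is the 2HG producing partner of a matched IDH1 knockdown line; potency is the fitted concentration of half-maximal effect; 0% = DMSO-treated cells and -100% = media-only wells without cells; nearly all actives have a fitted effect of over 55% in size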
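A 48-hour cytotoxicity screen used HT-1080-NT cells plated 2 hours before compound delivery. ATP-based CellTiter-Glo luminescence measured viability, normalized to DMSO and no-cell controls.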
IL1B secr inh: inhibitors of inflammasome signaling (IL-1 beta secretion) | activity change, % at 57.5 µM | 360,000 compounds, 4.7% hits | AID 743279 | THP-1 LPS/ATP IL-1B secretion, AlphaLISA, 16 h; active compounds read low; in the data active = activity change below about -50%; inconclusive = mostly about -30% to -49%
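Secreted IL-1B measured by AlphaLISA bead assay after 16 h compound exposure of THP-1 cells; compounds (final up to 57.5 uM) added 1 h before LPS (250 ng/mL) and ATP (1.25 mM) stimulation; lower signal means less secretion.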
* marks the source's active call; other numbers are inactive results; i = inactive; ? = inconclusive; / = no result given. Most compounds without a hit are left out; they make up all but 19% or so of the library. Unless noted, calls come from the whole dose curve; as a rule, active = well fitted curve in the direction sought with a large enough effect; inconclusive = small, poorly fitted or top-dose-only effect, or another doubt; inactive = no such curve, though single readings can be large; an effect the other way counts as inactive or inconclusive. Unless noted, % is set by controls: 0 for no effect and ±100 for the full control effect.

SMILES	TDP1 cell noCPT	HT1080 IDH1KD tx	TDP1 cell CPT	HT1080NT lethal	IL1B secr inh
CC1CC(C)CN(C(=O)CNC(=O)c2sc3ccccc3c2Cl)C1 (centres undefined)	23.1µM*	-28.5%	?	-27.2%	-57.4*
COc1ccc(N2CSC3=C(C#N)C(c4cccs4)CC(=O)N3C2)cc1 (centres undefined)	1.5%	-7.1%	-1.1%	4.9%	-4.6
O=c1cc(CSc2nnc(NC3CCCCC3)s2)nc2sccn12	-6.9%	1.9%	20.9%	-4.8%	38.0
N#Cc1ccc(CN2CCN(c3ccc(S(=O)(=O)N4CCCC4)cn3)CC2)cc1	-9.5%	-3.1%	-29.7%	9.2%	0.0
Cc1c(C(=O)OCC(=O)Nc2ccc3c(c2)OCO3)cccc1[N+](=O)[O-]	-6.4%	-1.8%	9.2%	1.1%	-9.8
COc1cccc(CN2CCN(C(=O)c3cc(-c4ccncc4)nc4ccc(C)cc34)CC2)c1	16.4µM*	-19.2%	23.1µM*	-14.2%	-13.9
COc1ccc(-c2noc(CSc3nc4ccccc4[nH]3)n2)cc1OC	18.4µM*	/	23.1µM*	/	/
Cc1ccc(NCC(=O)N/N=C/c2cccc(Oc3ccccc3)c2)cc1	?	-12.9%	?	-13.0%	-77.1*
S=C(NCCCc1cnc[nH]1)NCCCN(Cc1ccc(Cl)cc1)c1ccc(Br)cc1	-94.7%	/	12.6µM*	/	/
Cc1cc(C)c(C(=O)Nc2ccccc2)c(SCC(=O)Nc2ccc(Br)cc2C)n1	23.1µM*	/	16.4µM*	/	/
Cn1nc([N+](=O)[O-])nc1Oc1ccccc1F	-5.9%	-2.1%	-1.7%	12.3%	-1.5
O=C(/C=C/Sc1ccc(C(F)(F)F)cn1)c1ccccc1	2.31µM*	4.7%	2.91µM*	-1.6%	?
Cc1nc2c(-c3ccc(F)cc3)c(C)nn2c(C)c1CCC(=O)N1CCN(c2ccc(F)cc2)CC1	18.4µM*	-2.2%	18.4µM*	-1.6%	-21.7
COc1cccc(C(=O)C(CCC#N)c2ccccc2)c1 (centres undefined)	?	-7.0%	-23.7%	-0.2%	16.6
CC(=O)c1ccc(OCC(=O)Nc2c(C)nn(-c3ccccc3)c2C)cc1	?	-8.0%	?	-0.7%	-12.2
Oc1ccc(/C=N/Nc2ccnc3cc(Cl)ccc23)c(O)c1O	?	-5.4%	?	3.0%	11.3
N#Cc1ccccc1NC(=O)CSc1nnc(N)s1	-13.2%	/	0.6%	/	/
COc1ccc2ccc(OC)c(/C=N/NC(=O)c3cc4ccccc4o3)c2c1	18.4µM*	?	?	?	-4.2
CCCC(=Nc1ccccc1OC)C1=C(O)CC(c2ccccc2)CC1=O (centres undefined)	?	1.5%	?	-6.6%	i
CCOc1ccccc1N1CSC2=C(C#N)C(c3c(OC)ccc4ccccc34)CC(=O)N2C1 (centres undefined)	20.6µM*	-7.3%	?	4.0%	12.1
CC(C)CC(=O)NC(Nc1ccc([N+](=O)[O-])cc1)C(Cl)(Cl)Cl (centres undefined)	23.1µM*	-28.1%	18.4µM*	?	6.7
CCOc1c(OC(C)=O)ccc(/C=C/c2ccc3cccc(OC(C)=O)c3n2)c1[N+](=O)[O-]	?	?	?	?	-2.6
CC(=NNc1nc2ccccc2s1)c1ccncn1	0.146µM*	?	0.103µM*	?	-94.4*
O=S(=O)(c1ccccc1)N1CCN(c2ncnc3sc(-c4ccccc4)cc23)CC1	11.6µM*	-4.4%	20.6µM*	-8.3%	-20.5
CCCc1nc2ccccc2c(C(=O)OCC(=O)NC2CC2)c1CC	?	-2.7%	?	-4.2%	3.1
CC1=C(C(=O)N2CCOCC2)CC(CC(=O)NCCCCc2ccccc2)C(=O)N1CCCN1CCCC1=O (centres undefined)	-14.0%	14.2%	-11.2%	9.7%	20.4
C=CCNC(=S)N1CCN(c2ncc(C(F)(F)F)cc2Cl)CC1	?	-10.6%	?	-8.8%	-66.7*
